Screening data from PubChem BioAssay.
Vc quorum ag: inducers of Vibrio cholerae quorum light production without autoinducers; activation, % at 18.7 µM; V. cholerae BH1578 lux reporter, luminescence, 6 h; 0.16% of 350,000 active; in the data active = activation mostly above about 9.7%, no sharp cut-off
FBA Mtb inh: inhibits M. tuberculosis FBA enzyme; purified M. tuberculosis FBA, fluorescence read-out; inhibition, % at 1 µM; 2.3% of 360,000 active;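 also: 0% = vehicle and 100% = reference inhibitor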
Target sequence (P9WQA3 whole entry, looked up): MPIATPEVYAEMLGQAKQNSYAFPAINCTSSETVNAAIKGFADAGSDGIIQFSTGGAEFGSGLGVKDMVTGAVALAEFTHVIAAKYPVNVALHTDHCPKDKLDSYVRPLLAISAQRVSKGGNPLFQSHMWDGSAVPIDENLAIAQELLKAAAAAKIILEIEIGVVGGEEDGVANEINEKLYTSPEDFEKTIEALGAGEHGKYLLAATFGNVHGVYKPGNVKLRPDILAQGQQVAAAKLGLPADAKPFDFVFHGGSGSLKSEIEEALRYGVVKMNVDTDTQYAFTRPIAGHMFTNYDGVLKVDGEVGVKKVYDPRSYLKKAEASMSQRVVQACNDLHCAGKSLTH
BioA inh: BioA (M. tuberculosis) enzyme inhibition; purified M. tuberculosis BioA enzyme, plate reader; inhibition, % at 9.99 µM; 0.096% of 360,000 active; AID 602481; in the data active = inhibition above about 40%
GDH-TPI counter-1: counter-screen for M. tuberculosis FBA inhibitors: GDH-TPI coupled enzymes. 1.2% of 360,000 active. AID 588335. GDH-TPI coupled enzyme counterscreen, NADH absorbance. inhibition, % at 4.8 µM; in the data active = inhibition above about 30%;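 also: 0% = DMSO wells and 100% = wells lacking the enzyme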
Mtb FBA confirm: Mtb FBA inhibition, confirmed; shares compounds with FBA Mtb inh; purified M. tuberculosis FBA, fluorescence read-out; inhibition, % at 1 µM; 78% of 5,600 active; AID 651616;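 also: 0% = vehicle wells and 100% = reference inhibitor wells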
GDH-TPI counter-2: inhibits GDH-TPI coupling enzymes, flagging Mtb FBA hits; shares compounds with FBA Mtb inh; GDH-TPI coupled enzyme counterscreen, fluorescence; inhibition, % at 1 µM; 81% of 5,600 active; AID 652141; in the data active = inhibition above about 10%
GDH-TPI DR: inhibits GDH-TPI coupling enzymes in dose response; GDH-TPI coupled enzyme assay, fluorescence, artifact counterscreen; shares compounds with FBA Mtb inh; IC50, µM; 79% of 170 active; call rule not given here
* marks the source's active call; other numbers are inactive results; i = inactive; nt = no result given; + = active, no number. In the library only some 3% were active in any assay of this set; here they are far more common. Rule as the data show it, unless noted: active = inhibition above about 27%; inactive = the rest.

SMILES	Vc quorum ag	FBA Mtb inh	BioA inh	GDH-TPI counter-1	Mtb FBA confirm	GDH-TPI counter-2	others
O=C(C[C@H]1CC[C@@H]2[C@H](COC[C@H](O)CN2Cc2ccc3c(c2)OCO3)O1)Nc1ccc(-c2ccccc2)cc1	nt	nt	-2	nt	nt	nt
CNC[C@@H]1Oc2ncc(-c3ccc(OC)cc3)cc2C(=O)N([C@H](C)CO)C[C@@H]1C	nt	nt	1	nt	nt	nt
Cc1ccccc1NC(=O)CNc1ccccc1C(=O)NCc1ccco1	-7	48*	3	7	166*	143*
C[C@H]1CN([C@@H](C)CO)C(=O)c2cccc(NS(=O)(=O)c3ccccc3)c2O[C@@H]1CN(C)Cc1ccc(C(=O)O)cc1	nt	nt	-2	nt	nt	nt
COc1ccc2nc(NCCNC(=S)NCCCN3CCOCC3)c(C#N)cc2c1	i	8	nt	-2	nt	nt
O=C1c2cnc3ncnn3c2CC2c3ccccc3CCN12 (stereo unspecified)	0	58*	nt	-3	23	18*
CC(C)C#Cc1ccc2c(c1)O[C@@H](CN(C)S(C)(=O)=O)[C@H](C)CN([C@@H](C)CO)S2(=O)=O	nt	nt	1	nt	nt	nt
Cc1ccc(-c2cn3nc(C)c(C)nc3n2)cc1	i	34*	-1	-3	3	3
C=CCn1cc(C(=O)NCCCOC)c(=O)c2cc(S(=O)(=O)N(CC)CC)ccc21	-1	1	nt	12	nt	nt
COC(=O)C1CCN(C(=O)c2cc(-c3ccc(Cl)s3)nc3ccccc23)CC1	-2	68*	0	15	147*	139*
N=c1c(C(=O)NC2CCCC2)cc2c(=O)n3ccccc3nc2n1C1CCCCC1	-1	64*	2	8	49*	41*
O=C(Nc1cccnc1)c1cc2c(s1)-c1ccccc1OC2	0	73*	25	37*	71*	54*
Cc1c(OCC(=O)NCc2ccncc2)ccc2c3c(c(=O)oc12)CCC3	-3	0	0	5	nt	nt
CC12CCC(C)(c3nc4ccccc4nc31)C2(C)C	0	2	1	5	nt	nt
C=CCNC(=O)/C(C#N)=C/c1c(N2CCCCCC2)nc2ccccn2c1=O	1	37*	0	9	5	-2
C[C@H]1CCCCO[C@@H](CN(C)Cc2ccccc2)[C@@H](C)CN([C@@H](C)CO)C(=O)c2cc(NS(=O)(=O)c3cccs3)ccc2O1	nt	nt	0	nt	nt	nt
Cn1cccc2[nH]c(=O)nc1-2	-1	37*	nt	9	78*	54*
COc1ccccc1NC(=O)N(C)C[C@@H]1OCc2ccccc2-c2ccccc2C(=O)N([C@H](C)CO)C[C@@H]1C	nt	nt	0	nt	nt	nt
COc1ccc(-c2cc(C(=O)N(C)CC(=O)Nc3cccc(F)c3)c3ccccc3n2)cc1	i	54*	-2	7	115*	83*
COCCCNc1nc(SCc2ccccc2)nc2sc3c(c12)CCC3	i	34*	4	18	97*	78*
CNC(=S)Nc1ccc(-c2nc3ccc(C)cc3s2)cc1	0	93*	0	20	45*	32*
CCC1(CC)Cc2ccccc2-c2nc(NCCCO)[nH]c(=O)c21	2	59*	nt	8	+	+
CCN(Cc1ccccc1)S(=O)(=O)c1ccc(C(=O)Nc2nnc(-c3ccccc3OC)o2)cc1	0	-5	-2	13	nt	nt
Cc1cccn2c(=O)c(/C=C(\C#N)C(=O)NC3CCS(=O)(=O)C3)c(Oc3ccc(F)cc3)nc12 (stereo unspecified)	-5	32*	6	-3	+	+
CCOC(=O)c1cnc2ccc(C(=O)OC)cc2c1NCCN1CCOCC1	i	5	nt	21	nt	nt
SMILES	Vc quorum ag	FBA Mtb inh	BioA inh	GDH-TPI counter-1	Mtb FBA confirm	GDH-TPI counter-2	others
CCCCn1c(=O)[nH]c(=O)c2c1nc(-c1ccccn1)n2CC	0	53*	-1	5	33*	33*
COc1ccccc1N1C(=O)c2ccccc2NC1c1cc(OC)c(OC)c(OC)c1 (stereo unspecified)	0	55*	0	15	96*	65*
Cc1ccc(Cn2c(C3CCCN3c3nc(C)cs3)nc3cc(C(=O)NCCCO)ccc32)cc1 (stereo unspecified)	1	-2	0	11	nt	nt
CCCn1c(SCC(=O)Nc2c(C)cccc2CC)nnc1C(C)C	i	39*	-2	4	118*	111*
C/C(=N\NC(=O)c1nnn(-c2nonc2N)c1COc1ccc(F)cc1)c1ccc(Cl)cc1	-1	29*	nt	-2	+	+
COCC(=O)Nc1ccc2c(c1)C(=O)N(C)C[C@H](OC)[C@H](C)CN(Cc1ccncc1)[C@@H](C)CO2	nt	nt	-3	nt	nt	nt
Cc1nc(NC(=O)c2ccc([N+](=O)[O-])cc2Cl)sc1C(=O)N(C)C	i	91*	nt	13	+	162*
CN(C)c1ccc(C2Nc3ccccc3C(=O)N2CCN2CCNC2=O)cc1 (stereo unspecified)	0	5	4	7	nt	nt
CNC(=O)C[C@@H]1CC[C@@H]2[C@H](COC[C@H](O)CN2Cc2ccc(Cl)c(Cl)c2)O1	nt	nt	1	nt	nt	nt
C[C@@H]1CCCCO[C@@H](CN(C)C(=O)Nc2cccc3ccccc23)[C@@H](C)CN([C@H](C)CO)C(=O)c2cc(NC(=O)Nc3ccc(C(F)(F)F)cc3)ccc2O1	nt	nt	1	nt	nt	nt
COc1ccccc1/C=C/C=N/NC(=O)Cc1cccn1C	i	78*	nt	51*	+	+
O=C(O)c1c(-c2ccccc2)c2oc3ccccc3c2[nH]c1=O	i	108*	0	17	90*	70*
COC(=O)CCCN1C(=O)c2cccc3cccc(c23)C1=O	-1	35*	1	7	129*	111*
COc1ccc2nc(-c3ccc(F)cc3)sc2c1	11	98*	-1	9	+	+
COc1ccc(NC(=O)N(C)C[C@@H]2OCCCC[C@H](C)Oc3ccc(NC(=O)NC(C)C)cc3C(=O)N([C@@H](C)CO)C[C@@H]2C)cc1	nt	nt	1	nt	nt	nt
CCCC(=O)Nc1ccc2c(c1)C(=O)N(C)C[C@@H](OC)[C@@H](C)CN(C(=O)CN(C)C)[C@@H](C)CO2	nt	nt	0	nt	nt	nt
COc1ccc(NC(=O)Nc2ccc3c(c2)C(=O)N([C@H](C)CO)C[C@H](C)[C@H](CN(C)C(=O)Cc2ccccc2)OCCCC[C@H](C)O3)cc1	nt	nt	0	nt	nt	nt
CCN(C(=O)c1cc2cc3ccc(C)cc3nc2o1)c1ccc(OC)cc1	0	-4	-1	19	nt	nt
Cc1cc2nnc(SC(C)C)n2c2ccccc12	0	28*	nt	15	130*	103*
C[C@H](CO)N1C[C@H](C)[C@H](CN(C)C(=O)Nc2ccc(F)cc2)Oc2ccc(NC(=O)Cc3ccccc3)cc2CC1=O	nt	nt	-5	nt	nt	nt
Cc1cc(C)c2cc(C#N)c(NCCCNC(=O)CCC(=O)O)nc2c1	i	42*	1	12	44*	36*
COc1cc2c(cc1OC)C[N+](C)(C)CC2	0	4	0	0	nt	nt
CO[C@H]1CN(C)C(=O)c2ccc(NC(=O)C3CCCCC3)cc2OC[C@H](C)N(Cc2nccs2)C[C@@H]1C	nt	nt	0	nt	nt	nt
